Source: PubChem BioAssay
Most compounds without a hit are left out; they make up all but 1.2% or so of the library.
S1P2 agonist = S1P2 receptor agonists, primary screen, cell-based; Sphingosine 1-phosphate receptor 2 (Homo sapiens), O95136; S1P2-expressing cell line, agonist reporter read-out; activation, % at 4.5 µM; actives 0.46% (n = 97,000); AID 729, 2007; in the data active = activation above about 16%;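 note: 0% = vehicle low control and 100% = maximal reference agonist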
S1P2 antag = human S1P2 receptor antagonists, primary screen, cell-based. actives 0.21% (n = 97,000). inhibition, % at 5 µM. Sphingosine 1-phosphate receptor 2 (Homo sapiens), O95136. cell-based S1P2 antagonist assay, inhibition at 5 uM; in the data active = inhibition above about 45%;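 note: CRE beta-lactamase reporter cells expressing human S1P2 stimulated with S1P; 0% = agonist at EC80 alone and 100% = agonist plus reference antagonist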
GALR2 ag = GALR2 receptor agonists, primary screen, cell-based. GALR2-expressing cells, agonist activation read-out. AID 803, 2007. activation, % (test concentration not listed). actives 0.48% (n = 140,000). Galanin receptor type 2 (Homo sapiens), O43603; in the data active = activation above about 5%, passing the limit was not always enough;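 note: 0% = vehicle buffer wells and 100% = reference agonist at full effect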
Target sequence (O43603 whole entry, looked up): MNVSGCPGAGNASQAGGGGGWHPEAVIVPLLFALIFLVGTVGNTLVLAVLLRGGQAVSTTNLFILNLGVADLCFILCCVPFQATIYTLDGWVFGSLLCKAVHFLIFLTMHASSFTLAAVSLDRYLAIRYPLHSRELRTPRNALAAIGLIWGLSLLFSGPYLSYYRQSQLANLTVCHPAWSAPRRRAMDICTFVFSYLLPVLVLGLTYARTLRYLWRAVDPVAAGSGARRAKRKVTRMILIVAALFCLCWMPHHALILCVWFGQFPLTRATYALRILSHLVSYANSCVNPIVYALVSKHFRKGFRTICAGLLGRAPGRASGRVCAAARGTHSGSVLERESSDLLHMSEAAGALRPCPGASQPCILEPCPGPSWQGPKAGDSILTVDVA
GALR2 blocker = GALR2 antagonists in receptor-expressing cells, primary screen. Galanin receptor type 2 (Homo sapiens), O43603. actives 0.39% (n = 140,000). antagonist mode. AID 828, 2007. inhibition, % at 4 µM; in the data active = inhibition above about 27%;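 note: cells stimulated with galanin 1-16 at roughly its EC80; 0% = agonist challenge control and 100% = basal control without agonist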
* hit, by the source's call; · = no result shown.

SMILES | S1P2 agonist | S1P2 antag | GALR2 ag | GALR2 blocker
COc1ccc(C(=O)OCC(=O)c2ccc(C3CCCCC3)cc2)cc1 | -7 | 20 | 0 | -6
Cc1ccc(CN2CCSCC2)c(C)c1 | · | · | -1 | 2
CCOC(=S)SCC(=O)Nc1nc(-c2ccccc2)cs1 | · | · | -1 | 3
Fc1ccc(-n2nnnc2-c2cnc(-c3cccs3)nc2C(F)(F)F)cc1 | -11 | 76* | -1 | 11
CCOC(=O)CNS(=O)(=O)c1ccc(C)cc1 | · | · | -2 | -1
CCCOc1nc2c(c(=O)n(C)c(=O)n2C)n1CCC | · | · | 7.8* | -1
Cc1cccc(-n2c(SCc3cc(=O)n4c(C)cccc4n3)nc3[nH]ncc3c2=O)c1 | 17* | -30 | -2 | 3
CCC(C)(C)NC(=O)c1ccc2c(c1)S(=O)(=O)c1ccccc1C2=O | 23* | -41 | 1 | -19
COc1ccccc1/C=C(/C(=O)OCC(=O)N(C)Cc1ccccc1)c1ccccc1 | · | · | 1 | -9
CN(c1ccccc1)c1nc(N)c(C#N)c(CC#N)c1C#N | · | · | 0 | -25
CCC/C(O)=C1\C(=O)CC(c2ccccc2)CC1=NC(C)C(=O)O (centres undefined) | · | · | -2 | 5
O=C(N/C(=C/c1cn(-c2ccccc2)nc1-c1ccccc1)C(=O)N1CCOCC1)c1ccc(Cl)cc1Cl | · | · | 0 | -2
Nc1nonc1C(=O)NCCNCc1ccccc1OCc1ccccc1F | -2 | 2 | -2 | 6
Cc1cc(C)c(C#N)c(SC(F)F)n1 | -7 | 12 | -2 | -2
CC(C)C[C@@H]1NC(=O)[C@H](Cc2ccc(O)cc2)NC(=O)[C@H](CCC(N)=O)NC(=O)c2cc([N+](=O)[O-])cc(I)c2NCC[C@@H](C(N)=O)NC1=O | · | · | -2 | -6
O=C(Nc1ccc(Br)cc1F)c1cccnc1 | · | · | 1 | -2
COc1ccc(C2SCC(C(=O)NCc3ccc(F)cc3)N2C(C)=O)cc1 (centres undefined) | 22* | -14 | -3 | 4
CCc1ccc(NC(=O)C2(c3ccccc3)CC2(Cl)Cl)cc1 (centres undefined) | 25* | 4 | -2 | 5
Cc1ccc2nc3c(cc(C#N)c(=O)n3-c3nccs3)c(=O)n2c1 | · | · | 27* | -22
Cc1cccc(C(=O)NC(=S)N2CCN(C(=S)NC(=O)c3cccc(C)c3)CC2)c1 | · | · | -1 | 7
Fc1ccccc1N1CC(c2ccccc2)C(c2cccs2)=N1 (centres undefined) | 23* | -34 | 46* | -7
Nc1c(C(=O)NCCN2CCOCC2)c2nc3ccccc3nc2n1-c1ccc2c(c1)OCO2 | · | · | 1 | -3
Cn1ncc(Cl)c1C(=O)NC(=S)Nc1sc2c(c1C#N)CCCCC2 | -6 | -17 | -4 | 6
O=C(CCCn1c(=S)[nH]c2cc3c(cc2c1=O)OCO3)N1CCN(c2ccc(F)cc2)CC1 | -3 | 2 | -1 | -7
Cc1cccc(NC(=O)C2SC(=Nc3c(C)cccc3C)C(C(=O)N3CCOCC3)=C2N)c1 (centres undefined) | · | · | -1 | -9
SMILES | S1P2 agonist | S1P2 antag | GALR2 ag | GALR2 blocker
CC(C)(C)NC(=O)C(c1ccco1)N(C(=O)Cn1nnc(-c2ccc(F)cc2)n1)c1ccccc1F (centres undefined) | 19* | -1 | -1 | -7
CCCOc1ccc(CSc2nc3ccccc3[nH]2)cc1 | -8 | 48* | -1 | 3
Cc1[nH]n(-c2nc(-c3cccc([N+](=O)[O-])c3)cs2)c(=O)c1C | · | · | 0 | -4
O=C(Cn1cnc2c(nnn2Cc2ccc(F)cc2)c1=O)NCc1ccco1 | 33* | -15 | -1 | 6
O=C1CC(c2ccccc2)Cc2nc(N3CCc4ccccc4C3)ncc21 (centres undefined) | -5 | 1 | -1 | -5
Cc1sc2ncnc(NCC(C)(C)N3CCOCC3)c2c1C | -6 | 64* | 0 | 26
CCCOc1ccc(C2C(C(=O)OC)=C(C)N=C3SCCC(=O)N32)cc1OCC (centres undefined) | 25* | -41 | 1 | -9
CCCCCCNC(=O)CCCCCNS(=O)(=O)c1ccc(OC)cc1 | · | · | -2 | -2
COc1cccc2c1C(=O)c1c(O)c3c(c(O)c1C2=O)C[C@@](O)(C(C)=O)C[C@@H]3O[C@H]1C[C@H](N)[C@H](O)[C@H](C)O1 | · | · | -2 | 98*
Cc1sc(NC(=S)NC(=O)C(C)(C)C)c(C(N)=O)c1C | -3 | 13 | -2 | 4
CCOc1ccc(NC(=O)CCN2CCN(S(=O)(=O)c3ccc(Cl)cc3)CC2)cc1 | -6 | -1 | 269* | -10
COc1ccccc1N=c1oc2cc(O)ccc2cc1C(N)=O | 45* | -34 | 20* | -46
CN(C)c1nc(N)nc(CSc2n[nH]c(-c3ccccc3)n2)n1 | 31* | -30 | -2 | -1
CCn1c(SCC(=O)Nc2ncc(C(F)(F)F)cc2Cl)nnc1-c1ccccc1 | · | · | 0 | 6
CCCC(=O)OCCNc1cc(Sc2nccn2C)c2nonc2c1[N+](=O)[O-] | · | · | 6.2* | 4
CCCSc1cc(NCCOC(=O)CCC)c([N+](=O)[O-])c2nonc12 | · | · | -1 | -12
[O-][n+]1onc2c1CCc1c-2nn(-c2ccccc2Cl)[n+]1[O-] | -9 | 24 | -3 | 42*
C/C(=N\NC(=O)c1ccc(C)cc1C)c1ccc2c(c1)OCO2 | · | · | 0 | -2
COc1cccc(Cn2c(N)c(C#N)c3nc4ccccc4nc32)c1OC | 24* | -37 | 4 | -15
Cc1cc(/C=N/n2cnnc2)c(C)n1-c1ccc(OCc2ccc(F)cc2)cc1 | -5 | 69* | 0 | 7
c1ccc(C2COC(c3cccs3)=N2)cc1 (centres undefined) | -7 | 11 | -1 | -2
COCCn1c(=NC(=O)/C=C/c2ccccc2Cl)sc2cc(NC(C)=O)ccc21 | · | · | 6.0* | -6
Nc1ccc(O)cc1C(=O)OCC(=O)c1ccc(C2CCCCC2)cc1 | · | · | 6.3* | 13
O=S1(=O)C=C(Sc2nnc(-c3ccccc3)o2)c2ccccc21 | · | · | -3 | 88*
Cc1cc(C)nc(Sc2nc(Nc3ccccc3)nc(Sc3nc(C)cc(C)n3)n2)n1 | · | · | 0 | 8
SMILES | S1P2 agonist | S1P2 antag | GALR2 ag | GALR2 blocker
Cc1ccc(Nc2nc(N)nc(CSC(=S)N3CCOCC3)n2)c(C)c1 | · | · | 0 | -5
O=C(c1ccccc1)N(Cc1ccc2c(c1)OCO2)Cc1nc2ccccc2c(=O)[nH]1 | -5 | 12 | 0 | -2
CCn1c2ccccc2c2nc3cc(S(=O)(=O)N4CCOCC4)ccc3nc21 | 31* | -32 | 2 | -19
COc1ccc(OC)c(/C=N/NC(=O)Cc2nc3ccccc3[nH]2)c1 | · | · | -2 | 19
C=CCNc1oc(/C=C/c2ccccc2)nc1C#N | 17* | -22 | 12* | 2
COc1ccc(OCC(O)Cn2c(=N)n(Cc3ccccc3)c3ccccc32)cc1 (centres undefined) | -10 | 46 | -2 | 29*
CCOC(=O)c1cc2c(=O)n3ccccc3nc2n(CC(C)C)c1=NC(=O)c1ccco1 | 14 | -58 | 4 | 0
Cc1ccc(-c2noc(CCC(=O)N3CCCc4ccccc43)n2)cc1 | 43* | -6 | -2 | -8
Cn1cccc1Cc1nnc(SCC(=O)NC2CCCC2)n1-c1ccc(F)cc1 | -2 | 0 | -4 | 5
